Source: PubChem BioAssay (several laboratories)
CYP2C19 inh = inhibitors of human CYP2C19; P33261; CYP2C19 Supersomes, luciferin-H EGE luminescence, 30 min; inhibition, % at 5 µM; 21% of 96,000 active;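 active = CYP2C19 inhibition above a set limit at 5 µM in the primary screen, cut at about 50% in these data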;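 also: plate controls were negative control wells for no effect and 2.5 mM tranylcypromine positive control for full effect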
Target sequence (P33261 whole entry, looked up): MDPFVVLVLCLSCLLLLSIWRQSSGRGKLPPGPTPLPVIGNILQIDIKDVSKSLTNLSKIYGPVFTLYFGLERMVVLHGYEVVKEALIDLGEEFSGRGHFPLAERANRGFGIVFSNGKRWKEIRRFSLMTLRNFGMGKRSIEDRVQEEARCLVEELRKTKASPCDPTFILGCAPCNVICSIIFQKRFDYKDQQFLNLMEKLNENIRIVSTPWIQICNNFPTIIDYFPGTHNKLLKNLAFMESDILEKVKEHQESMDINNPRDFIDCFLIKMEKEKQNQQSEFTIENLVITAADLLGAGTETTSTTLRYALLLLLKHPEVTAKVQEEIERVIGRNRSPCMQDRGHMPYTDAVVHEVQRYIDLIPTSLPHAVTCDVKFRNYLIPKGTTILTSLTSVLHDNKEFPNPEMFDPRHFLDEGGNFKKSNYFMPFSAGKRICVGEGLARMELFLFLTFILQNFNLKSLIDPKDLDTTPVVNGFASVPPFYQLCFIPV
CYP2C9 inhib = blocks human cytochrome P450 2C9; CYP2C9 Supersomes, luciferin-H conversion, luminescence; 20% of 96,000 active; inhibition, % at 5 µM; P11712;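 active = blocking of liver enzyme CYP2C9 beyond about 50% at 5 µM, limit read from the data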
PostGolgi yeast = growth inhibition of a yeast mutant, post-Golgi transport screen; post-Golgi transport phenotypic cell assay; inhibition, % at 10 µM; 0.9% of 98,000 active;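 also: yeast cells grown in 1536-well plates; yeast grown about 18 h at 30C before absorbance read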
CYP2C9 activ = CYP2C9 (human) activation | P11712 | recombinant CYP2C9, luciferin-H conversion, luminescence; stronger effect = higher value; factor 1 = untreated enzyme, 0 = blocked | activation factor at 5 µM | 1.4% of 96,000 active;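 active = activation factor of 2 or more for CYP2C9 at a 5 µM dose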;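 also: 0 = sulfaphenazole-blocked wells and 1 = vehicle-only wells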
CYP2C19 act = activators of human cytochrome P450 2C19; P33261; AID 1025; 96,000 tested, under 10 active; recombinant CYP2C19, luciferin-H EGE luminescence; stronger effect = higher value; 0 = fully inhibited enzyme, 1 = untreated enzyme; activation factor at 5 µM;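 active = activation factor of at least 2 at 5 µM in the primary screen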;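 also: 0 = wells with 2.5 mM tranylcypromine and 1 = vehicle-only wells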
PostGolgi ctrl = inhibits growth of the yeast control strain; efflux-deficient yeast background strain, growth absorbance A615, 16 h; inhibition, % at 10 µM; AID 738; 5% of 98,000 active
Active calls of the source: *; nt = no result shown. This is a sample that favours compounds with a hit; in the whole collection about 32% have one here. Rule as the data show it, unless noted: active = inhibition above about 30%; inactive = the rest.

SMILES | CYP2C19 inh | CYP2C9 inhib | PostGolgi yeast | CYP2C9 activ | CYP2C19 act | PostGolgi ctrl
Cn1nc(C(=O)Nc2nc3ccc(S(C)(=O)=O)cc3s2)ccc1=O | -6 | 26 | -6 | 0.7 | 1.1 | 2
CCC(Sc1nnnn1-c1ccccc1)C(=O)Nc1nc2ccccc2s1 (stereo not given) | nt | nt | 9 | nt | nt | 44*
CCOc1cc(NC(=O)c2ccccn2)c(OCC)cc1NC(=O)CC(C)C | 32 | 44 | 6 | 0.6 | 0.7 | 1
N#CC1=C(N)SC(N)=C(C#N)C1c1c(Cl)cccc1Cl | 89* | 95* | -2 | 0 | 0.1 | -6
Cc1ccc2nc(NC(=O)Cc3cccs3)sc2c1 | 24 | 28 | 9 | 0.7 | 0.8 | 3
O=C1C2C3c4ccccc4C(c4ccccc43)C2C(=O)N1Cc1cccnc1 (stereo not given) | 68* | 26 | 10 | 0.7 | 0.3 | 1
O=c1[nH]nc(Cc2ccc3ccccc3n2)c2ccccc12 | 8 | 14 | 10 | 0.9 | 0.9 | 17
C=CCSc1nnc(-c2ccncc2)n1-c1ccc(OCC)cc1 | 99* | 54* | 5 | 0.5 | 0 | 31*
COc1ccc(-c2cc(-c3ccc(F)cc3)nc(N3CCN(C)CC3)n2)cc1 | nt | nt | 20 | nt | nt | 32*
COc1ccc(-c2nnc(SCc3nc4ccccc4s3)n2C(C)C)cc1 | 93* | 39 | 1 | 0.6 | 0.1 | 30*
COc1ccc(CN2CCN(C(=O)CC(C)C)CC2)c2ccccc12 | 52* | 10 | 7 | 0.9 | 0.5 | 2
COc1ccc(-c2cc(C(F)(F)F)nc(SCC(=O)NCc3cccs3)n2)cc1 | -12 | 40 | -2 | 0.6 | 1.1 | 22
COc1cc(C2CC(=O)Nc3ccccc3S2)cc(OC)c1OC (stereo not given) | 64* | 35 | -3 | 0.7 | 0.4 | 4
C=CCOc1ccc(C(=O)N(Cc2ccc(N(C)C)cc2)C2CCS(=O)(=O)C2)cc1 (stereo not given) | 2 | 15 | 7 | 0.9 | 1 | 5
N#CC(Nc1ccccc1)c1ccccc1OCc1ccccc1 (stereo not given) | 86* | 89* | 3 | 0.1 | 0.1 | 6
O=C1CC(c2ccccc2)Cc2nc3nc(C(F)(F)F)nn3cc21 (stereo not given) | 49 | 62* | -1 | 0.4 | 0.5 | 1
CC12CC(c3ccccc3O1)N(C(=O)c1ccc(Br)o1)C(=O)N2c1ccccc1 (stereo not given) | 31 | 62* | -1 | 0.4 | 0.7 | 16
CCOC(=O)c1ccc(NC(=O)CSCc2ccco2)cc1 | 25 | 48 | 0 | 0.5 | 0.7 | -11
CC(C)Cc1nc(N2CCN(C(=O)C(C)C)CC2)c(C#N)c2c1CCC2 | 84* | 81* | 9 | 0.2 | 0.2 | 23
COC(=O)c1c(C)c2c(C)cc3ccccn3c-2c1C(=O)OC | 39 | -1 | -2 | 1 | 0.6 | 0
O=C(N/N=C/c1ccc(-c2cccc(C(F)(F)F)c2)o1)c1ccccc1Br | -13 | -20 | 0 | 1.2 | 1.1 | 8
COc1cc(OC)cc(C(C(=O)NCc2ccccc2)N(Cc2ccco2)C(=O)c2ccno2)c1 (stereo not given) | 69* | 60* | -1 | 0.4 | 0.3 | 25
CC(=O)N(CC1CCCO1)c1nnc(-c2ccccn2)s1 (stereo not given) | 24 | 26 | 5 | 0.7 | 0.8 | 6
O=S(=O)(NCCc1csc(-c2ccc(C(F)(F)F)cc2)n1)c1ccc2c(c1)OCCO2 | 38 | -21 | -2 | 1.2 | 0.6 | 19
C=CCn1c(COC)nnc1SCC(=O)c1ccc(F)cc1 | 36 | -17 | -9 | 1.2 | 0.6 | 14
SMILES | CYP2C19 inh | CYP2C9 inhib | PostGolgi yeast | CYP2C9 activ | CYP2C19 act | PostGolgi ctrl
CC(C)Cc1cc(C(=O)Nc2cc(Cl)ccc2Cl)no1 | -28 | -162 | 6 | 2.6* | 1.3 | 8
CCN1CCN(CC(=O)Nc2cccc(C)c2C)C(=O)C1=O | -4 | 1 | 5 | 1 | 1 | 26
CCc1ccc(-c2nc(-c3ccncc3)no2)cc1 | 99* | 84* | 2 | 0.2 | 0 | 10
CCOC(=O)Cc1csc(NC(=O)CC(C)(C)C)n1 | 3 | -1 | 1 | 1 | 1 | -1
c1ccc(COc2ccc(CN3CCN(c4ccccn4)CC3)cc2)cc1 | 38 | 59* | 73* | 0.4 | 0.6 | 9
CCOCCCN(C(=O)CNC(=O)c1ccco1)C(C(=O)NC1CCCC1)c1ccccc1C (stereo not given) | -13 | -9 | 21 | 1.1 | 1.1 | 3
Cc1ccc(C)c(NC(=O)CSc2nc3c(c(=O)n2C)SC(C)C3)c1 (stereo not given) | 17 | 66* | 1 | 0.3 | 0.8 | -6
CCCc1ccc(-c2cc(C(=O)NN3CCOCC3)c3ccccc3n2)cc1 | 39 | 87* | 6 | 0.1 | 0.6 | 19
CNC(=O)c1cc2cc(OC)ccc2n1CCN(C)C | 63* | -4 | 6 | 1 | 0.4 | 6
COC(=O)c1c(-n2cnnn2)sc(C)c1C | 10 | 2 | 10 | 1 | 0.9 | 9
Fc1ccccc1N1CC(c2ccccc2)C(c2cccs2)=N1 (stereo not given) | 24 | 60* | -6 | 0.4 | 0.8 | 6
Cc1nn(C2CCS(=O)(=O)C2)c(Cl)c1/C=C/C(=O)OCC(=O)Nc1ccccc1OC(F)F (stereo not given) | 67* | 69* | 0 | 0.3 | 0.3 | 1
O=C(NC1=NCCS1)c1ccc(-c2ccc(Cl)cc2)o1 | 23 | 16 | 3 | 0.8 | 0.8 | 10
O=C(CSc1ccc2nnc(-c3ccccn3)n2n1)N1CCN(c2ccccc2)CC1 | 38 | -1 | 2 | 1 | 0.6 | 7
Cc1occc1C(=O)NCc1cccs1 | nt | nt | 4 | nt | nt | 8
CCOC(=O)SC1=N/C(=C\c2ccc(N(C)C)cc2)C(=O)S1 | 10 | 68* | 1 | 0.3 | 0.9 | 18
Cn1c(=O)[nH]c(=O)c2c1nc(Br)n2CCCO | -2 | 46 | -2 | 0.5 | 1 | 8
O=S(=O)(c1ccc(Cl)s1)N1CCc2ccccc2C1 | 67* | 11 | 2 | 0.9 | 0.3 | 14
CC(=O)C(Sc1nc(N2CCOCC2)nc(N2CCOCC2)n1)C(=O)Nc1ccccc1 (stereo not given) | 21 | 55* | -2 | 0.4 | 0.8 | 15
O=C(O)c1ccc2c(c1)C(=O)N(Cc1ccc3c(c1)OCO3)C2=O | 4 | 1 | 25 | 1 | 1 | -4
O=S(=O)(c1ccccc1)c1cnn(-c2ccccc2)c1-c1ccc(Cl)cc1 | 55* | 23 | 6 | 0.8 | 0.4 | 39*
CCOC(=O)CN(C(=O)CSc1nnc(COc2ccc(OC)cc2)n1C)c1ccccc1 | -8 | 35 | -1 | 0.6 | 1.1 | -5
